Source: PubChem BioAssay (EPA / NIEHS)
Values joined by “and” are separate entries in the source; they are usually repeats but may differ in a detail not shown here. Equal entries are not always repeated. Active and inactive are the calls of the source. How the source made its calls: active means hit-call score of the fitted dose curve at least 0.9, where 1 is the maximum; inactive means score below 0.9.

Read-out: flavin-containing dimethylaniline monooxygenases 3 (FMO3), FMO3 (gene 2328)
Assay: LTEA_HepaRG_FMO3: Life Technologies and Expression Analysis (LTEA) Assay for flavin-containing dimethylaniline monooxygenases 3 (FMO3) using HepaRG (AID 2283453);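 on AC50: FMO3 transcript by TaqMan qRT-PCR normalized to ACTB GAPDH and POLR2A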
Conditions: mRNA level, 48 h; actives raise or lower the signal
Protocol: LTEA_HepaRG is a cell based, multiplexed-readout assay that uses HepaRG, a human liver cell line, with measurements taken at 48 hours after chemical dosing on a 96-well plate.LTEA_HepaRG_FMO3 is one of 102 assay component(s) measured in the LTEA HepaRG cell culture assay. It is a marker of NR mediated metabolism.Data from the assay component LTEA_HepaRG_FMO3 was analyzed into 1 endpoint. This assay endpoint, LTEA_HepaRG_FMO3, was analyzed with bidirectional fitting relative to DMSO as the negative control and baseline of activity. Using a type of inducible reporter, measures of mRNA induction for gain or loss-of-signal activity can be used to understand regulation of transcription factor activity. To generalize the intended target to other relatable targets, this assay endpoint is annotated to the oxidoreductase intended target family, where the subfamily is […].
A total of 1060 chemcials from the ToxCast library were tested in eight-point concentration-response experiments. Cell culture and cytotoxicity assays were conducted at Thermo Fisher Scientific's Custom Services facility (Madison, WI). A single lot of human HepaRG cells (Thermo Fisher Scientific, Frederick, MD) was used for the cell culture experiments. 96-well format collagen type I coated plates of human HepaRG cells were prepared using established methods. Briefly, cryopreserved HepaRG cells were thawed, plated at a density of approximately 100,000 cells/well in HepaRG Thaw, Plate, and General Purpose media (HPRG770, Thermo Fisher Scientific), and incubated for 48 hours. 0.5% DMSO was selected as vehicle control to balance the requisite need of DMSO in HepaRG cultures to maintain differentiation (for example, baseline metabolism, proportions of hepatocytes vs. cholangiocytes), while enabling further hepatic receptor pathway activation (for example, PXR and CAR) in response to chemical exposure. 48 hours after plating, the culture medium was replaced with HepaRG Serum-Free Incudtion Media. Cells were exposed to each test chemical in duplicate and maintained in CO2 incubators for another 48 hours. Chemical plates were thawed to room temperature and 200x concentrations of treatment groups were prepared. 8-point conentration-reponse curves were made with the highest exposure at 100 uM, followed by half-log dilutions, all in 0.5% DMSO. Each test plate contained variouse controls, induction positive controls (1mM phenobarbital), cytotoxicity positive controls ([…] aflatoxin B1), vehicle controls (0.5% DMSO), and total lysis controls (0.5% DMSO). Cell morphology images were taken using an Essen IncuCyte FLR automated microscope, with six 96-well plates imaged in about 24 minutes. Images were captured and exported and JPEG files. Spent culture media was transfered to black-well plates for the LDH assay, and remaining media was sorted at -80 C for later use. Cells were treated with RLT buffer and frozen until shipped for gene expression analysis. Total RNA was isolated from the cell suspension in 75 uL of Buffer RLT (Qiagen, Germantown, MD 20874) by Quintiles/Expression Analysis (Durham, NC) using a custom isolation procedure. Total RNA from each plate well was transferred to a preamplification plate. Fluidigm's 96.96 Dynamic ArrayTM (Fluidigm, Amsterdam, the Netherlands) technology was used for gene expression analyses by quantitative reverse transcription polymerase chain reaction (qRT-PCR, performed by Quintiles/Expression Analysis, Durham, NC)89. Standard TaqManTM Assays (Applied Biosystems/ThermoFisher Scientific, Foster City, CA) were used to assess the expression of 93 genes selected based on their selectivity and sensitivity to important hepatic receptors known to be modulated by environmental chemicals; importance in human hepatocyte functionality; and hepatotoxicity. […]

Q: Which outcome does the source give for `CCCN(CCC)C(=O)SCC` here?
A: inactive

Q: For `CSC(=O)c1cccc2nnsc12`, which outcome is on record?
A: inactive

Q: Which outcome does the source give for `OB(O)O` here?
A: inactive

Q: With `O=C(O)c1ccccc1` as the compound, how does the outcome read?
A: inactive

Q: Which outcome does the source give for `COC(=O)CSc1cc(N=c2sc(=O)n3n2CCCC3)c(F)cc1Cl` here?
A: inactive

Q: `O=C(c1ccc(O)cc1O)c1ccc(O)cc1O` was tested. Which outcome did it give?
A: inactive

Q: How did the AC50 turn out when `CC(=O)S[C@@H]1CC2=CC(=O)CC[C@]2(C)[C@H]2CC[C@@]3(C)[C@@H](CC[C@@]34CCC(=O)O4)[C@H]12` was run?
A: 60.3 µM (active)

Q: Which AC50 does the source give for `CCN(Cc1c(F)cccc1Cl)c1c([N+](=O)[O-])cc(C(F)(F)F)cc1[N+](=O)[O-]` here?
A: 50 µM (active)

Q: For `CCCCC(CC)COC(=O)c1ccccc1C(=O)O` (stereo not given), which outcome is on record?
A: inactive

Q: Which outcome does the source give for `COC(=O)c1ccc(I)cc1S(=O)(=O)NC(=O)Nc1nc(C)nc(OC)n1` here?
A: inactive

Q: Which AC50 does the source give for `CCOC(=O)C(C)Oc1ccc(Oc2cnc3cc(Cl)ccc3n2)cc1` (stereo not given) here?
A: 14 µM (active)

Q: With `CC(C)(C)[C@@H](O)[C@@H](Cc1ccc(Cl)cc1)n1cncn1` as the compound, how does the outcome read?
A: inactive

Q: For `CCNc1nc(N)nc(Cl)n1`, which outcome is on record?
A: inactive

Q: How did the AC50 turn out when `CCCCC(CC)CN1C(=O)C2C3C=CC(C3)C2C1=O` (stereo not given) was run?
A: 78.7 µM (active)

Q: How did the outcome turn out when `CCCN(CCC)c1c([N+](=O)[O-])cc(C(F)(F)F)c(N)c1[N+](=O)[O-]` was run?
A: inactive

Q: `O=C(c1ccccc1)C1CCCCC1` was tested. Which outcome did it give?
A: inactive

Q: With `N[C@@H](Cc1cc(I)c(Oc2ccc(O)c(I)c2)c(I)c1)C(=O)O` as the compound, how does the AC50 read?
A: 40 µM (active)

Q: For `CC(C)CCCCCCc1ccc(O)cc1`, which outcome is on record?
A: inactive

Q: Which outcome does the source give for `CCOC(=O)C(C)Oc1ccc(Oc2nc3ccc(Cl)cc3o2)cc1` (stereo not given) here?
A: inactive

Q: How did the AC50 turn out when `S=C([S-])NCCNC(=S)[S-].[Mn+2]` was run?
A: 5.71 µM (active)

Q: With `O=C(Nc1ccc([N+](=O)[O-])cc1Cl)c1cc(Cl)ccc1O` as the compound, how does the AC50 read?
A: 2.69 µM (active)

Q: `c1ccc(Nc2ccccc2)cc1` was tested. Which outcome did it give?
A: inactive

Q: `C[C@]12CC[C@@H]3c4ccc(O)cc4C[C@@H](CCCCCCCCCS(=O)CCCC(F)(F)C(F)(F)F)[C@H]3[C@@H]1CC[C@@H]2O` (stereo not given in full) was tested. Which AC50 did it give?
A: 44.4 µM (active)

Q: How did the AC50 turn out when `O=C(O)C1(C(=O)Nc2ccc(Cl)cc2Cl)CC1` was run?
A: 67 µM (active)

Q: For `CCCCOC(=O)[C@@H](C)Oc1ccc(Oc2ccc(C(F)(F)F)cn2)cc1`, which outcome is on record?
A: inactive

Q: With `CC(C)(c1ccc(O)cc1)c1ccc(O)cc1` as the compound, how does the outcome read?
A: inactive

Q: With `C=CCOC(Cn1ccnc1)c1ccc(Cl)cc1Cl` (stereo not given) as the compound, how does the AC50 read?
A: 35.3 µM (active)

Q: For `C#CCOC(=O)[C@@H](C)Oc1ccc(Oc2ncc(Cl)cc2F)cc1`, which outcome is on record?
A: inactive

Q: `c1ccc2[nH]c(-c3cscn3)nc2c1` was tested. Which outcome did it give?
A: inactive

Q: With `CCC(C)OC(=O)N1CCCCC1CCO` (stereo not given) as the compound, how does the outcome read?
A: inactive

Q: For `CCCCCOC(=O)COc1cc(N2C(=O)C3=C(CCCC3)C2=O)c(F)cc1Cl`, which outcome is on record?
A: inactive

Q: `CC(=O)[C@H]1CC[C@H]2[C@@H]3CCC4=CC(=O)CC[C@]4(C)[C@H]3CC[C@]12C` was tested. Which AC50 did it give?
A: 34.1 µM (active)

Q: Which outcome does the source give for `C#C[C@]1(O)CC[C@H]2[C@@H]3CCC4=CC(=O)CC[C@@H]4[C@H]3CC[C@@]21CC` here?
A: inactive

Q: For `C[C@]12C[C@H](O)[C@H]3[C@@H](CCC4=CC(=O)CC[C@@]43C)[C@@H]1CC[C@@H]2C(=O)CO`, which outcome is on record?
A: inactive

Q: Which AC50 does the source give for `CN(C)C(=O)Nc1ccc(Cl)c(Cl)c1` here?
A: 50 µM (active)

Q: How did the outcome turn out when `N#CSCSc1nc2ccccc2s1` was run?
A: inactive

Q: Which outcome does the source give for `CCN(CC)C(=O)c1cccc(C)c1` here?
A: inactive

Q: Which outcome does the source give for `CCSC(=O)N(CC(C)C)CC(C)C` here?
A: inactive

Q: `S=C(S)NCCNC(=S)S.[Mn+2].[S-]C([S-])=NCCN=C([S-])[S-].[Zn+2]` was tested. Which AC50 did it give?
A: 4.22 µM (active) and 2.04 µM (active) and 2.68 µM (active)

Q: `COc1c(Cl)ccc(Cl)c1C(=O)O` was tested. Which outcome did it give?
A: inactive
